The source of these data is PubChem BioAssay (NCATS).

Results filed as inconclusive are left out. The source made the active and inactive calls. The call rests on the fitted dose curve; in most records, active means well fitted inhibition curve with a large enough effect; inconclusive means small, poorly fitted or top-dose-only effect; inactive means flat fitted curve, though single readings scatter. Where a SMILES comes first, the peptide text is derived from it. Bridges are numbered along the chain shown (N, C = ends). [ ]: non-standard residue; d: D form. hArg = N=C(N)NCCCC[C@H](N)C(=O)O; Mpa = O=C(O)CCS
On the % scale 0 is the no-effect control and ±100 the full control effect.

A short description of the assay: Drug repurposing screens with cells derived from glioblastoma tumor samples (AID 1345199). Further: nearly all actives have a fitted effect of over 40% in size. The note with it: GBM patient neurospheres viability, ATP luminescence, 48 h; at 46.1 µM (top of the series); tumour line C. An outline of the steps:
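Primary testing used CD133+ neurospheres from four GBM patients, seven concentrations, 48 h exposure and ATP-based viability; confirmation added three slower-growing patient lines.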
For `CN1C[C@@H]2C[C@H]1CN2c1cc2c(cc1F)c(=O)c(C(=O)O)cn2C1CC1`, the activity, negative = cell killing is 3.73% (inactive). Regarding `CCOc1ccc(C(=O)OCCN(CC)CC)cc1`, the activity, negative = cell killing is -17.9% (inactive). To `CCOc1cc(NC(C)=O)ccc1C(=O)OC` belongs 2.82% (inactive); to `COc1nccnc1NS(=O)(=O)c1ccc(N)cc1`, -3.06% (inactive). As for `CCCCCC(C)N` (centres undefined), the figure is -13.3% (inactive).

In the case of `CCc1nnc(NS(=O)(=O)c2ccc(N)cc2)s1`, the activity, negative = cell killing was -20.9% (inactive). As for `O=C(O)c1ccc(OCCCOc2ccc(C(=O)O)cc2)cc1`, the figure is -12% (inactive); as for `O=C(Cn1ccnc1[N+](=O)[O-])NCCO`, -12.1% (inactive). With `NC(=O)[C@@H]1CSSCCC(=O)N[C@@H](CCCCN=C(N)N)C(=O)NCC(=O)N[C@@H](CC(=O)O)C(=O)N[C@@H](Cc2c[nH]c3ccccc23)C(=O)N2CCC[C@H]2C(=O)N1` ([Mpa][hArg]GDWPC-NH2; disulfide 1-7), the activity, negative = cell killing is -19.2% (inactive). As for `O=c1[nH]c(=O)c2ccccc2o1`, the figure is -24.8% (inactive).

As for `NNC(=O)CP(=O)(c1ccccc1)c1ccccc1`, the activity, negative = cell killing was -12.7% (inactive). Take `COc1ccccc1Oc1c(NS(=O)(=O)c2ccc(C(C)(C)C)cc2)nc(-c2ncccn2)nc1OCCO`: the activity, negative = cell killing was -29.9% (inactive). `CCN(CC)CC1CCCCN1CC(=O)N1c2ccccc2C(=O)Nc2cccnc21` (centres undefined): the activity, negative = cell killing was -18.7% (inactive).

In the case of `O=C(/C=C/c1ccc(O)c(O)c1)O[C@@H]1C[C@@](OC(=O)/C=C/c2ccc(O)c(O)c2)(C(=O)O)C[C@@H](O)[C@@H]1O`, the activity, negative = cell killing was -11.7% (inactive). To `CCCNC(C)(C)COC(=O)c1ccccc1` belongs 1.22% (inactive). As to `CNc1c2c(nn1C)CCCC2`, the activity, negative = cell killing was -14.3% (inactive). To `COc1ccccc1OC(=O)Oc1ccccc1OC` belongs -5.39% (inactive); to `CC(=O)N(CC(O)CO)c1c(I)c(C(=O)NCC(O)CO)c(I)c(C(=O)NCC(O)CO)c1I` (centres undefined), -23.8% (inactive); to `CC(N)CCCC(C)(C)O` (centres undefined), -13.9% (inactive). In the case of `Cc1[nH]c(C)c(Cl)c(=O)c1Cl`, the activity, negative = cell killing was -6.6% (inactive). As for `CCN(CC)CCOC(=O)C(c1ccccc1)c1ccccc1`, the figure is -20.1% (inactive); as for `CN1CCCN=C1COC(=O)C(O)(c1ccccc1)C1CCCCC1` (centres undefined), -4.53% (inactive); as for `CCOC(=O)c1cccnc1`, 22.3% (inactive). On to `CCCCCCCCCCC(CO)CCCCCCCC` (centres undefined), for which the activity, negative = cell killing is 14% (inactive). Consider `CCN(CC)S(=O)(=O)c1ccc(C(=O)O)cc1`, for which the activity, negative = cell killing was -15.2% (inactive). In the case of `O=C(NCCCN1CCOCC1)c1ccc(Cl)cc1`, the activity, negative = cell killing is -13.2% (inactive). As for `CC1(C)S[C@@H]2[C@H](N=CN3CCCCCC3)C(=O)N2[C@H]1C(=O)O`, the figure is -4.3% (inactive); as for `O=C(O)c1ccc[n+]([O-])c1`, -21.7% (inactive); as for `NC(=O)CC[C@@H](N)C(=O)O`, 1.46% (inactive).
